Laboratory results taken from the supplement of paper PMC10849652.
The full data set covers some 8,800 targets. This sample favours those with a hit. About 0.5% of all pairs of compound and target were hits.

Tests used:
Experiment in all cases: log2 fold change, soluble protein after heating vs DMSO (PISA); higher = thermal stabilisation; K562 lysate, 10 uM; active = over 0.2 and 3.5 SD of the protein, either way, in both replicates (recomputed)
alvocidib = compound: CN1CC[C@H](c2c(O)cc(O)c3c(=O)cc(-c4ccccc4Cl)oc23)[C@H](O)C1 [alvocidib]
Method in brief: (§1)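 To prepare the extract, K562 pellets were dounce-homogenised in PBS pH 7.4 with 1 mM MgCl2, giving crude material at 1 mg/mL protein. This was treated with 10 μM compound for 30 min, then heated in aliquots for 3 min over 48°C-58°C before pooling and addition of NP-40 to 0.5% at 4°C. Centrifugation at 21,000xg for 90 min left soluble protein in the supernatant, which TMTpro 16plex LC-MS/MS quantified with equalised channel sums. Results are log-two fold changes in thermal stability compared with solvent controls, from duplicates.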

Tubastatin A = compound: CN1CCc2c(c3ccccc3n2Cc2ccc(C(=O)NO)cc2)C1 [Tubastatin A]
Method in brief: as §1

[1] = compound: CNC(=O)C1=CC=CC=C1NC2=NC(=NC=C2Cl)NC3=C(C=C(C=C3)N4CCOCC4)OC
Method in brief: as §1

defactinib = compound: CNC(=O)c1ccc(Nc2ncc(C(F)(F)F)c(NCc3nccnc3N(C)S(C)(=O)=O)n2)cc1 [defactinib]
Method in brief: as §1

[2] = compound: CNc1nc(-c2ccc3c(N)n[nH]c3c2)cc(N2C[C@@H](C(=O)NC3CCCCC3)CC[C@H]2C)n1
Method in brief: as §1

encorafenib = compound: COC(=O)N[C@@H](C)CNc1nccc(-c2cn(C(C)C)nc2-c2cc(Cl)cc(NS(C)(=O)=O)c2F)n1 [encorafenib]
Method in brief: as §1

[3] = compound: COC(=O)[C@H](CCSC)NC(=O)C1=C(C=C(C=C1)NC[C@H](CS)N)C2=CC=CC=C2
Method in brief: as §1

alisertib = compound: COc1cc(Nc2ncc3c(n2)-c2ccc(Cl)cc2C(c2c(F)cccc2OC)=NC3)ccc1C(=O)O [alisertib]
Method in brief: as §1

[4] = compound: COc1cc2nc(-c3cc(F)ccc3O)nc(N[C@@H]3CNC[C@H]3C(C)(C)O)c2cc1OC
Method in brief: as §1

gefitinib = compound: COc1cc2ncnc(Nc3ccc(F)c(Cl)c3)c2cc1OCCCN1CCOCC1 [gefitinib]
Method in brief: as §1

lapatinib = compound: CS(=O)(=O)CCNCc1ccc(-c2ccc3ncnc(Nc4ccc(OCc5cccc(F)c5)c(Cl)c4)c3c2)o1 [lapatinib]
Method in brief: as §1

pictilisib = compound: CS(=O)(=O)N1CCN(Cc2cc3nc(-c4cccc5[nH]ncc45)nc(N4CCOCC4)c3s2)CC1 [pictilisib]
Method in brief: as §1

crizotinib = compound: C[C@@H](Oc1cc(-c2cnn(C3CCNCC3)c2)cnc1N)c1c(Cl)ccc(F)c1Cl [crizotinib]
Method in brief: as §1

[5] = compound: C[C@H](C1=CC=C(C=C1)C(=O)NC2=C3C=CNC3=NC=C2)N
Method in brief: as §1

duvelisib = compound: C[C@H](Nc1ncnc2nc[nH]c12)c1cc2cccc(Cl)c2c(=O)n1-c1ccccc1 [duvelisib]
Method in brief: as §1

gandotinib = compound: Cc1cc(Nc2cc(CN3CCOCC3)c3nc(C)c(Cc4ccc(Cl)cc4F)n3n2)n[nH]1 [gandotinib]
Method in brief: as §1

tozasertib = compound: Cc1cc(Nc2cc(N3CCN(C)CC3)nc(Sc3ccc(NC(=O)C4CC4)cc3)n2)n[nH]1 [tozasertib]
Method in brief: as §1

doramapimod = compound: Cc1ccc(-n2nc(C(C)(C)C)cc2NC(=O)Nc2ccc(OCCN3CCOCC3)c3ccccc23)cc1 [doramapimod]
Method in brief: as §1

bafetinib = compound: Cc1ccc(NC(=O)c2ccc(CN3CC[C@H](N(C)C)C3)c(C(F)(F)F)c2)cc1Nc1nccc(-c2cncnc2)n1 [bafetinib]
Method in brief: as §1

[6] = compound: Cc1cccc(CC(=O)N2CCc3c2ccc(-c2cn(C)c4ncnc(N)c24)c3F)n1
Method in brief: as §1

Measured: log2 fold change

WDCP (UniProt Q9H6R7)
Chain of UniProt Q9H6R7 (Q9H6R7 whole entry, looked up): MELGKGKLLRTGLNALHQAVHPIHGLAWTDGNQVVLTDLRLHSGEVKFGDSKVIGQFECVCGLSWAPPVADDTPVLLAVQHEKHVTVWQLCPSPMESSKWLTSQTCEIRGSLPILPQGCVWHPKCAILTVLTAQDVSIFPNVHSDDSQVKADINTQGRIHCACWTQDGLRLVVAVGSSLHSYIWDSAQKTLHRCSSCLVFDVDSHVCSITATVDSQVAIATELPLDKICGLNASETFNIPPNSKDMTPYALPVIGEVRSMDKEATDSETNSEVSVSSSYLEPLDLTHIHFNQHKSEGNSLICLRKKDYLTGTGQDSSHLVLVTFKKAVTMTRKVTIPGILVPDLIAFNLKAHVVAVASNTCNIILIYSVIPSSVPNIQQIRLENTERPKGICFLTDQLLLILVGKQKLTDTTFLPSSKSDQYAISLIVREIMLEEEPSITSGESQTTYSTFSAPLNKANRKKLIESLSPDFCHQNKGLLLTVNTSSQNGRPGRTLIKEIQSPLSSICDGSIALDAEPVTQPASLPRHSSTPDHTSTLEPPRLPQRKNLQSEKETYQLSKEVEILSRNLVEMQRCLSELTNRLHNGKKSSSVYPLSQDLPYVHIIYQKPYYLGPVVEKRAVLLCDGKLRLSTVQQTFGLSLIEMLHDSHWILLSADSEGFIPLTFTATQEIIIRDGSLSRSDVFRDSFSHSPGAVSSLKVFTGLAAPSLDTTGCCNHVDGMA
inactive: alvocidib 0.019 | Tubastatin A -0.138 | [1] 0.025 | defactinib 0.005 | [2] 0.032 | encorafenib 0.024 | [3] -0.019 | alisertib 0.01 | [4] 0.062 | gefitinib -0.017 | lapatinib -0.048 | pictilisib 0.017 | crizotinib -0.079 | [5] 0.022 | duvelisib 0.038 | gandotinib -0.058 | tozasertib -0.03 | doramapimod -0.02 | bafetinib -0.027 | [6] 0.002

YTHDF3 (UniProt Q7Z739)
inactive: alvocidib 0.03 | Tubastatin A -0.108 | [1] -0.071 | defactinib -0.05 | [2] -0.112 | encorafenib 0.097 | [3] 0.024 | alisertib 0.043 | [4] 0.009 | gefitinib 0.013 | lapatinib -0.065 | pictilisib 0.05 | crizotinib 0.01 | [5] -0.035 | duvelisib 0.017 | gandotinib 0.107 | tozasertib -0.03 | doramapimod 0.078 | bafetinib -0.073 | [6] 0.097

WDHD1 (UniProt O75717)
Chain of UniProt O75717 (O75717 whole entry, looked up): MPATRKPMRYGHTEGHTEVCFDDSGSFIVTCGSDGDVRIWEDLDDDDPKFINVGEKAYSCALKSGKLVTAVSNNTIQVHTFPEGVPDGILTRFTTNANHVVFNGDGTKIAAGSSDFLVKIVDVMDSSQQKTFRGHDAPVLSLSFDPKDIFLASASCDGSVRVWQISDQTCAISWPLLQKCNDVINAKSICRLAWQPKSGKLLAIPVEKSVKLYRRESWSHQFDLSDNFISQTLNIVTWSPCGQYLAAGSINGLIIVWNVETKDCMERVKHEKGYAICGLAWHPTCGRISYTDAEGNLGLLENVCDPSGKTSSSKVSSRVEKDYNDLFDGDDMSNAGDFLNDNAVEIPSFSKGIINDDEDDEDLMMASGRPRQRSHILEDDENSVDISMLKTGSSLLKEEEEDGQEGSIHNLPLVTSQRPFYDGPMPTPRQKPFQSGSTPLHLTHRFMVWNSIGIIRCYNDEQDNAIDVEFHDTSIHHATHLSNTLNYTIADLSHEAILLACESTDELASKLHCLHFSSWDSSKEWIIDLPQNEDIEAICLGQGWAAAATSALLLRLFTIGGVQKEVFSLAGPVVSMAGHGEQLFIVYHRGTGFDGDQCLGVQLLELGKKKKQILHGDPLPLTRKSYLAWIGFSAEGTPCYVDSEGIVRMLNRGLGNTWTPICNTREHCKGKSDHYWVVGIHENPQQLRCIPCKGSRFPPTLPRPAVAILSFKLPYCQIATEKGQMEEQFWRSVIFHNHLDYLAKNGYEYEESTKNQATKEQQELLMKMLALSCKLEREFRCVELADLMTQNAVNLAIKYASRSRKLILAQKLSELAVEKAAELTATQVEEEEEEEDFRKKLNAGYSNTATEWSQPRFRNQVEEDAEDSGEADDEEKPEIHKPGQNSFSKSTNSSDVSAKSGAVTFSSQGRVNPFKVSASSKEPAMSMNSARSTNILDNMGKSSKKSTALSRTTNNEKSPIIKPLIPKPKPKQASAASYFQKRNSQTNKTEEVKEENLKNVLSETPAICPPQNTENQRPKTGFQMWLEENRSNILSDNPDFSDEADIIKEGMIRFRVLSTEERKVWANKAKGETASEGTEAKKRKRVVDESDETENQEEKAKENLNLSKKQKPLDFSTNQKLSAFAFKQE
inactive: alvocidib 0.042 | Tubastatin A -0.073 | [1] 0.004 | defactinib -0.002 | [2] -0.011 | encorafenib -0.019 | [3] 0.098 | alisertib -0.016 | [4] -0.003 | gefitinib 0.015 | lapatinib -0.017 | pictilisib -0.025 | crizotinib -0.035 | [5] 0.077 | duvelisib 0.007 | gandotinib -0.082 | tozasertib -0.043 | doramapimod 0.011 | bafetinib 0.023 | [6] -0.037

UQCC2 (UniProt Q9BRT2)
Chain of UniProt Q9BRT2 (Q9BRT2 whole entry, looked up): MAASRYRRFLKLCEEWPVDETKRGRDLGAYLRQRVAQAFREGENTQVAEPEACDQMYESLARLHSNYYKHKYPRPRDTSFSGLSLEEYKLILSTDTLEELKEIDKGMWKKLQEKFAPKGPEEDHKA
inactive: alvocidib 0.079 | Tubastatin A 0.05 | [1] -0.027 | defactinib 0 | [2] 0.006 | encorafenib 0.021 | [3] -0.025 | alisertib 0.029 | [4] 0.017 | gefitinib -0.059 | lapatinib 0.007 | pictilisib 0.009 | crizotinib 0.036 | [5] 0.158 | duvelisib 0.026 | gandotinib -0.091 | tozasertib -0.015 | doramapimod 0.014 | bafetinib 0.001 | [6] -0.093

VAV1 (UniProt P15498)
Chain of UniProt P15498 (P15498 whole entry, looked up): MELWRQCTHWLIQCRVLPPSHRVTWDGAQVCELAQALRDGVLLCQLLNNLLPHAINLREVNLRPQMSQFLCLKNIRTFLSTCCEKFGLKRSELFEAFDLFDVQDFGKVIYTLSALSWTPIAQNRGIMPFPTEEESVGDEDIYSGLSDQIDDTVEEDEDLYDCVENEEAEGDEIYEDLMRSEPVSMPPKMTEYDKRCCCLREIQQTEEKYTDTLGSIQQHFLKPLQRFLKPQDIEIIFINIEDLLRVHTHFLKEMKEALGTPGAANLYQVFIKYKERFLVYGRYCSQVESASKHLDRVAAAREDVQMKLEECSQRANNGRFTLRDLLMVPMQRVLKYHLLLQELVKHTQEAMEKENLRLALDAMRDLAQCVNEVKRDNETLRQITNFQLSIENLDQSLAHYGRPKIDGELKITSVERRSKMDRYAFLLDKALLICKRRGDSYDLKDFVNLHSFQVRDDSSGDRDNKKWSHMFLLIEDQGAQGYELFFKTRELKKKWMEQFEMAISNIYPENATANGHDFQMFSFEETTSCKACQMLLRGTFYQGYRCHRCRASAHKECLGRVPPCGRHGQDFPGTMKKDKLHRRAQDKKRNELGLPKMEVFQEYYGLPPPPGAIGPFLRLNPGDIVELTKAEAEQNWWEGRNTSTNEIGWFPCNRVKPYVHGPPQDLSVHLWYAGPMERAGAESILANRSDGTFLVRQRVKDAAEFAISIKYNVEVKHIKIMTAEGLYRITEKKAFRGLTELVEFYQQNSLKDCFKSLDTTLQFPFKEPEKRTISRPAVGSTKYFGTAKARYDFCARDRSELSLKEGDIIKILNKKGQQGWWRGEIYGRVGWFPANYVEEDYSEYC
inactive: alvocidib 0.005 | Tubastatin A -0.117 | [1] -0.028 | defactinib 0.018 | [2] 0.007 | encorafenib -0.026 | [3] 0.025 | alisertib -0.006 | [4] -0.044 | gefitinib 0.024 | lapatinib 0 | pictilisib 0.012 | crizotinib -0.059 | [5] -0.057 | duvelisib 0.071 | gandotinib -0.02 | tozasertib 0.011 | doramapimod -0.044 | bafetinib -0.087 | [6] 0.066

VPS33A (UniProt Q96AX1)
Chain of UniProt Q96AX1 (Q96AX1 whole entry, looked up): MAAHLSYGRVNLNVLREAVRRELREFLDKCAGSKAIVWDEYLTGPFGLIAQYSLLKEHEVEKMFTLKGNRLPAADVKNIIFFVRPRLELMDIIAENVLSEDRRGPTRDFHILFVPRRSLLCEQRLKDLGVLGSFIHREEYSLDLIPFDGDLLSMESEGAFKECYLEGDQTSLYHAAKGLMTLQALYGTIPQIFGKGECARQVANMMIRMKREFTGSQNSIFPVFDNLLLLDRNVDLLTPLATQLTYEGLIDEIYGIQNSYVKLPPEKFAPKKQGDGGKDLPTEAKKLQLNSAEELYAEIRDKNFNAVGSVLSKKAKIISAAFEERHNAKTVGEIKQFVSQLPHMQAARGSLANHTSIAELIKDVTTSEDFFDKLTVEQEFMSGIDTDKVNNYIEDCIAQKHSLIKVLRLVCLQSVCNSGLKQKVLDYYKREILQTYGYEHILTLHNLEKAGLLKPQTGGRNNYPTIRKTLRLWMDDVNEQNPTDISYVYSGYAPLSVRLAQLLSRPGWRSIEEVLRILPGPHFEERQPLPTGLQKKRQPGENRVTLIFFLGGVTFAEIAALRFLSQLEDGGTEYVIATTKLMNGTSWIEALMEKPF
inactive: alvocidib -0.01 | Tubastatin A -0.077 | [1] 0.033 | defactinib 0.012 | [2] -0.011 | encorafenib 0.028 | [3] -0.044 | alisertib 0.021 | [4] -0.022 | gefitinib 0.027 | lapatinib 0 | pictilisib -0.005 | crizotinib -0.025 | [5] -0.03 | duvelisib 0.039 | gandotinib -0.043 | tozasertib 0.01 | doramapimod 0 | bafetinib 0.014 | [6] 0.036

VASP (UniProt P50552)
Chain of UniProt P50552 (P50552 whole entry, looked up): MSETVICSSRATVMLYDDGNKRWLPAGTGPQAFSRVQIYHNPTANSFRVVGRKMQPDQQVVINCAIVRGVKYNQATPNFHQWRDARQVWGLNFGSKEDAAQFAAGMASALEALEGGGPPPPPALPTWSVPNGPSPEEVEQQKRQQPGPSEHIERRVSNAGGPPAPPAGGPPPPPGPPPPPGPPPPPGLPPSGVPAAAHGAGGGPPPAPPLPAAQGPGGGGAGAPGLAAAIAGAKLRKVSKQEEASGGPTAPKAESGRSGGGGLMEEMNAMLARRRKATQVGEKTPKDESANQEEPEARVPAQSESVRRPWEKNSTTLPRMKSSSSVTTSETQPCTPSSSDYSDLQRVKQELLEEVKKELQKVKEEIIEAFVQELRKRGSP
inactive: alvocidib 0.031 | Tubastatin A 0.022 | [1] -0.017 | defactinib 0.013 | [2] -0.003 | encorafenib -0.033 | [3] -0.007 | alisertib 0.018 | [4] 0.009 | gefitinib 0.019 | lapatinib -0.006 | pictilisib 0.004 | crizotinib 0.007 | [5] -0.017 | duvelisib 0.047 | gandotinib 0.005 | tozasertib 0.019 | doramapimod -0.004 | bafetinib 0.136 | [6] 0.009

USP8 (UniProt P40818)
Chain of UniProt P40818 (P40818 whole entry, looked up): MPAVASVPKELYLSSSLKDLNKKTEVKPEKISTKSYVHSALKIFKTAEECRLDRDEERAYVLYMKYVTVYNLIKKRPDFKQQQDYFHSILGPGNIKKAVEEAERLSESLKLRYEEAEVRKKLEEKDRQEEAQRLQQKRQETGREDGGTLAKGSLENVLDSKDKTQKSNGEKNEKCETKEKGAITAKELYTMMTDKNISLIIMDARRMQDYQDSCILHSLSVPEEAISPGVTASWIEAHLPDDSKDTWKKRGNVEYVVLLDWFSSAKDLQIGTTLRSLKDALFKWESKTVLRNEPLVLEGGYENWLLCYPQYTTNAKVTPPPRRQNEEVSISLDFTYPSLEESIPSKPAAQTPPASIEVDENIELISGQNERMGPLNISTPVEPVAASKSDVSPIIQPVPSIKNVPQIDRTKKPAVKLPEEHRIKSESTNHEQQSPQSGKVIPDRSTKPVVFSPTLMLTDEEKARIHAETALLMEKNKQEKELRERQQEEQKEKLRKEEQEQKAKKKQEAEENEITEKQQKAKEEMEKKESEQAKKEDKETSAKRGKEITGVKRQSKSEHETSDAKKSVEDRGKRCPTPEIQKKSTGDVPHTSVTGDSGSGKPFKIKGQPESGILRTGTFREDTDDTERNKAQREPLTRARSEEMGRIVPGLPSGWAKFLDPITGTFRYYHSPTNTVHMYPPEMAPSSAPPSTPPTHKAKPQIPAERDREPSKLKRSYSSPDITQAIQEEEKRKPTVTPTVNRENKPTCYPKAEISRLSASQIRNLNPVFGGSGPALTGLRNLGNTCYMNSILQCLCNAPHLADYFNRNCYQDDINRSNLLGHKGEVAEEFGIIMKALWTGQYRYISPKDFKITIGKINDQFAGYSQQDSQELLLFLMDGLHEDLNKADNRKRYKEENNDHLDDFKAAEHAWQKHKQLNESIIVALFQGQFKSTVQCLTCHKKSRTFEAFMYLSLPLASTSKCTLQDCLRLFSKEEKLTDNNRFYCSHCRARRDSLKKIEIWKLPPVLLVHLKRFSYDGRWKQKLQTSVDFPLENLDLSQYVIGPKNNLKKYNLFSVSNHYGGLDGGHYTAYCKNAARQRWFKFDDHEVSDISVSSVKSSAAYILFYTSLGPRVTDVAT
inactive: alvocidib 0.023 | Tubastatin A -0.018 | [1] 0.014 | defactinib 0.02 | [2] 0.005 | encorafenib 0.004 | [3] 0.102 | alisertib -0.011 | [4] 0.002 | gefitinib 0.015 | lapatinib -0.011 | pictilisib -0.048 | crizotinib -0.009 | [5] 0.002 | duvelisib -0.023 | gandotinib -0.077 | tozasertib -0.013 | doramapimod 0.001 | bafetinib -0.026 | [6] 0.017
